Values joined by “and” are separate entries in the source; they are usually repeats but may differ in a detail not shown here. Equal values may be shown once. Results filed as inconclusive are left out. Active and inactive are the calls of the source. Unless noted, calls follow the shape of the dose curve; as a rule, active = well fitted curve in the direction sought with a large enough effect; inconclusive = small, poorly fitted or top-dose-only effect, or another doubt; inactive = no such curve, though single readings can be large; an effect the other way counts as inactive or inconclusive.
Key:
[1] = target: Cellular tumor antigen p53 (Homo sapiens) (UniProt P04637); assay: Primary qHTS for small molecule compounds that upregulate eGFP-tagged delta133p53alpha (in N-terminal) cells. (AID 2060322); details: NCI-H358 eGFP-delta133p53alpha fluorescence, 24 h; activation: active compounds read high;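 also: cells pre-induced with doxycycline then dosed without doxycycline; series mostly up to about 56 µM; 0% = DMSO vehicle and 100% = reference activator; nearly all actives have a fitted effect of over 75% in size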
Chain of Cellular tumor antigen p53 (Homo sapiens) (P04637 whole entry, looked up): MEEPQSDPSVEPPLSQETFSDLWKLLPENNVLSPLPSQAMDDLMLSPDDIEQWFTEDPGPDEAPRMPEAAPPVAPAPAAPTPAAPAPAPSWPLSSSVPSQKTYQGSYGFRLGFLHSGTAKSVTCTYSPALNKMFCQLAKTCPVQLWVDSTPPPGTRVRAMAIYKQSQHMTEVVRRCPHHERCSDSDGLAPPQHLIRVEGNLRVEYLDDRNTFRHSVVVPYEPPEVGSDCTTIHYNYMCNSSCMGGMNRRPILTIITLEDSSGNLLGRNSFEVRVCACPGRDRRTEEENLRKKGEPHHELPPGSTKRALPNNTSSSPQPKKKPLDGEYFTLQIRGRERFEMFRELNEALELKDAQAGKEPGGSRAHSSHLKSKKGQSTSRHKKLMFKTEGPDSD
Method in brief: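 NCI-H358 cells pre-induced 24 h with 10 ng/ml doxycycline for eGFP-delta133p53alpha, plated dox-free and exposed 24 h at 37C to titrated compounds. Fixed, Hoechst-stained; gated GFP peak intensity by laser scanning cytometry, normalized to DMSO (0%) and 57.5 uM 5-azacytidine (100%).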

[2] = target: Aldehyde dehydrogenase, mitochondrial (Homo sapiens) (UniProt P05091); assay: qHTS for Inhibitors of the Aldehyde Dehydrogenase Family (ALDH2) Validation screens (AID 2061302; active = well fitted inhibition curve with a large enough effect; title and protocol of this record describe different tests;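 also: plate controls were DMSO vehicle for no effect and maximal DPI positive control response for full effect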)
[3] = target: Retinaldehyde dehydrogenase 3 (Homo sapiens) (UniProt P47895); assay: qHTS for Inhibitors of the Aldehyde Dehydrogenase Family (ALDH1A3) Validation screen (AID 2061312); also: % is scaled to controls: 0 for no effect and ±100 for the full control effect; nearly all actives have a fitted effect of over 45% in size

CC(C)(C)c1ccc(C(=O)CCCN2CCC(OC(c3ccccc3)c3ccccc3)CC2)cc1
inactive: activation [1] -44.6% | Potency [2] | Potency [3]

CC1=C(C(=O)O)N2C(=O)[C@@H](NC(=O)C(N)c3ccccc3)[C@H]2SC1 (stereo partly drawn)
inactive: activation [1] 15.6% and -22.6% | Potency [2] | Potency [3]

O=C(O)[C@H]1NCCC[C@H]1C(=O)O
inactive: activation [1] -3.88% | Potency [2] | Potency [3]

COc1ccccc1N1CCN(CCCCN2C(=O)c3ccccc3C2=O)CC1
inactive: activation [1] -14.4% | Potency [2] | Potency [3]

C[C@]12CC[C@@H]3c4ccc(O)cc4CC[C@H]3[C@@H]1CCC2=O
inactive: activation [1] 11.7% | Potency [2] | Potency [3]

Cc1cccc(C)c1OCC(C)N (stereo not drawn)
inactive: activation [1] 8.37% and -22.7% | Potency [2] | Potency [3]

CC(C)NNC(=O)c1ccncc1
inactive: activation [1] 1.67% and -19% | Potency [2] | Potency [3]

CN1CCN(c2nc3cc(C(F)(F)F)ccc3n3cccc23)CC1
inactive: activation [1] -11.1% | Potency [2] | Potency [3]

Cc1cccc(C)c1NC(=O)C(C)N (stereo not drawn)
inactive: activation [1] 10.9% and -14% | Potency [2] | Potency [3]

COc1ccc(CCN(C)CCCC(C#N)(c2cc(OC)c(OC)c(OC)c2)C(C)C)cc1OC (stereo not drawn)
inactive: activation [1] -8.73% | Potency [2] | Potency [3]

O=C1NCN(c2ccccc2)C12CCN(CCCC(c1ccc(F)cc1)c1ccc(F)cc1)CC2
inactive: activation [1] -12.6% and -53.2% | Potency [2] | Potency [3]

From PubChem BioAssay (NCATS)
